Compound activity from PubChem BioAssay.
In the library only some 1.9% were active in any assay of this set; here they are far more common.
MLLE-PAM2 inh: blocks PAM2 peptide binding to the PABP1 MLLE domain; P11940; GST-MLLE / FITC-PAM2 fluorescence polarization; inhibition, % at 20 µM; 360,000 compounds, 0.36% hits; in the data active = inhibition above about 35%, passing the limit was not always enough;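 note: plate controls were DMSO wells with GST-MLLE for no effect and wells lacking GST-MLLE protein for full effect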
eIF4E-4G inh: blocks eIF4E binding to eIF4G. TR-FRET eIF4E-eIF4GI(517-606) binding, 2 h. inhibition, % at 21.7 µM. 220,000 compounds, 0.37% hits;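 active = inhibition above about 30%, limit read from the data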;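 note: 0% = full FRET control wells and 100% = background wells lacking eIF4GI fragment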
14-3-3 Bad inh: disrupts binding of bovine 14-3-3 zeta to phospho-Bad peptide; AID 781; inhibition, % at 21.7 µM; TR-FRET 14-3-3zeta/Dy647-pBad peptide displacement, 1 h; 220,000 compounds, 0.71% hits; P63103;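 active = inhibition above about 70%, limit read from the data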;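 note: 0% = full 14-3-3 plus peptide FRET controls and 100% = background without 14-3-3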
Target sequence (P63103 whole entry, looked up): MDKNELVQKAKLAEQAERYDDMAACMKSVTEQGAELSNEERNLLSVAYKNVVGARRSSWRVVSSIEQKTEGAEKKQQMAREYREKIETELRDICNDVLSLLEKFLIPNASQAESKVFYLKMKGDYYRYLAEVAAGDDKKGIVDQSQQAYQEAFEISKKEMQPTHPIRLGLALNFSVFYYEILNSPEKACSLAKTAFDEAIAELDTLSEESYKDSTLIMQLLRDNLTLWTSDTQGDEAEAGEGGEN
eIF4H FP inh: inhibitors of RNA binding by human eIF4H | Q15056 | eIF4H fluorescence polarization binding assay | inhibition, % at 35 µM | 290,000 compounds, 0.94% hits;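 note: calls also rest on retests at 20 µM and on dose response follow-up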
PABP FP inh: PABP-poly(A) binding inhibition; calls only at 35 µM; PABP-poly(A) RNA binding, fluorescence polarization; 290,000 compounds, 1% hits; P11940;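 note: calls also rest on retests at 20 µM and on dose response follow-up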
* marks the source's active call; other numbers are inactive results; i = inactive; ? = inconclusive; . = no result shown; + = active, no number; ! = a repeat was not active; [ ] = remark or other dose. Unless noted, the rule behind the calls is not given here.

SMILES	MLLE-PAM2 inh	eIF4E-4G inh	14-3-3 Bad inh	eIF4H FP inh	PABP FP inh
CCc1nc2ccc(C(=O)N3CCN(C)CC3)cn2c1N(CCC(C)C)CCN(C)C	11	.	.	.	.
COc1ccccc1CNS(=O)(=O)c1ccc2c(c1)N(C(C)=O)CCO2	-1	.	.	-3	i
COc1ccc(CNS(=O)(=O)c2cc3c4c(c2)C(C)C(=O)N4CCC3)cc1 (centres undefined)	2	.	.	-13	i
Cc1ccc(-n2c(N)c(C(N)=O)sc2=S)c(C)c1	35	-4	6	60*	i
CC1CC(C)(C)NC(=S)N1CCC(=O)Nc1ccc2c(c1)OCCO2 (centres undefined)	0	1	-5	-9	i
O=[N+]([O-])c1cccc(/C=C/c2nc[nH]c2[N+](=O)[O-])c1	4	0	-3	-7	i
COc1cccc(/C=N/NC(=O)Cn2cnc3c2c(=O)n(C)c(=O)n3C)c1	7	-1	0	2	i
CC1Cc2ccccc2N1C(=O)Cn1cc(C(F)(F)F)ccc1=O (centres undefined)	-1	.	.	.	.
Cc1c(C(=O)OCC(C)C)[nH]c2c1C(=O)CC(c1ccco1)C2 (centres undefined)	-12	1	5	22	i
Cc1cc(C=NCCCO)c(C)n1-c1cc(Cl)ccc1Cl	3	4	10	-6	i
O=C(Nc1ccc(F)cc1)NC1CCCCCCC1	7	.	.	-6	i
Nc1ccc(/C=C/C(=O)c2ccco2)cc1	-124	-5	-18	54*	+
O=C(O)c1ccc(Nc2nc(-c3cc4ccccc4oc3=O)cs2)cc1O	-51	1	40	51*	i
CSc1nc(SCC(N)=O)c2c3c(sc2n1)CN(C)CC3	3	-5	4	27	i
O=C(c1oc2ccccc2c1CSCc1ccccc1)N1CCN(c2ncccn2)CC1	69*	-8	-12	16	i
COc1ccc2nc(-n3c(O)c(C4=c5ccccc5=NC4=O)[nH]c3=S)sc2c1	14	52*[fluorescence artefact?]	96*[fluorescence artefact?]	62*	+
COc1ccc(CCNC(=O)c2ccc3ccccc3n2)cc1	-3	.	.	9	i
CC(C)Cc1nnc(NC(=O)CN2C(=O)NC3(CC(C)CC(C)(C)C3)C2=O)s1 (centres undefined)	-2	.	.	.	.
CCC(=O)N1CCN(c2ccc(NC(=S)NC(=O)c3ccc(OC)c([N+](=O)[O-])c3)cc2)CC1	42*	-1	-11	-3	i
CCCc1nc2sc3ccccc3c(=O)c2c(=O)n1Cc1ccccc1	11	.	.	.	.
CC(=O)C1=C(O)C(=O)N(c2cccc(C(=O)O)c2)C1c1ccc(F)cc1 (centres undefined)	-12	1	-3	?	+
O=C(Cn1c(=O)n(Cc2ccco2)c(=O)c2c3c(sc21)CCCCC3)c1ccccc1	-16	3	-1	74*	+
CCOC(=O)C1=C(O)C(=O)NC(c2ccccc2)=C(OC2CCCCC2)C1	13	3	7	-4	i
CC(C)COc1ccc(C(=O)CCN2CCCCC2)cc1	19	2	79*	5	i
O=C(CCn1[nH]c(=O)c2ccccc2c1=O)NCCO	-4	35*	36	5	i
SMILES	MLLE-PAM2 inh	eIF4E-4G inh	14-3-3 Bad inh	eIF4H FP inh	PABP FP inh
CSc1nc(N)nc2c1ncn2CC(=O)N[C@H](C)c1cccc2ccccc12	0	.	.	.	.
N=c1c(C(=O)NCc2ccco2)cc2c(=O)n3ccccc3nc2n1CCc1ccccc1	-10	2	-12	59*	+
Cc1cc(NS(=O)(=O)c2ccc(NC(=S)NC(=O)c3ccc(F)cc3)cc2)no1	40*	1	-10	2	i
O=C(/C=C/c1ccc(O)c(O)c1)c1ccc(S(=O)(=O)N2CCCCCC2)cc1	-7	10	0	90*	i
COc1cc(N=c2ssnc2Cl)cc(OC)c1OC	14	67*	38	4	i
CC(NCc1cc(Br)ccc1OCC(N)=O)C12CC3CC(CC(C3)C1)C2 (centres undefined)	-2	.	.	9	i
Cc1cccc(N2CCN(C(=O)COc3noc4nc(C)cc(C)c34)CC2C)c1 (centres undefined)	5	.	.	.	.
c1coc(CN2CCN(C(c3cccs3)c3nnnn3C3CCCC3)CC2)c1 (centres undefined)	-6	0	77*	0	i
O=C(COC(=O)c1ccc2ncsc2c1)NC(=O)c1ccccc1	-4	1	47	2	i
CN1C(=O)/C(=C/c2ccc(-c3ccccc3[N+](=O)[O-])o2)SC1=Nc1ccc(Cl)c(C(=O)O)c1	-50	18	4	78*	i
COc1cc(CCC(=O)Nc2ccc(Cl)c(C(F)(F)F)c2)cc(OC)c1OC	3	2	75*[fluorescence artefact?]	-6	i
CCCCn1c(=O)[nH]c2nc3cc(NC(C)=O)ccc3nc2c1=O	59	8	11	98*	+
CCN(CC)Cc1cc(C(=O)O)c(C)o1	-6	2	-11	-1	i
Nc1nc(-c2ccc(Cl)cc2)nn1C(=O)c1cccnc1	-11	-13	-8	-4	i
Cc1cc(C)n2nc(C(=O)OCC(=O)c3cc(C)n(C)c3C)nc2n1	8	8	-8	62*	i
O=C(Nc1nc(-c2cc3ccccc3oc2=O)cs1)c1ccc(Br)o1	-7	7	79*[fluorescence artefact?]	12	i
O=C1NN(c2cccc(Br)c2)C(=O)/C1=C\c1ccc(O)cc1	-4	.	.	0	i
O=C(CSc1n[nH]c(-c2ccccc2Br)n1)NCCN1C(=O)CSC1=O	-2	-6	-6	+	i
CN(CC(=O)Nc1ccc(F)cc1)C(=O)COC(=O)c1cccc(N(C)C)c1	-10	.	.	.	.
O=C1NC(=O)/C(=C\c2ccc(O)cc2O)S1	22	29	87*	?	?
c1ccc2nc3c(nc2c1)c1ccccc1n3CCN1CCOCC1	27	8	-3	-3	i
Cc1cc(Sc2nc(N)ncc2[N+](=O)[O-])ncn1	26	4	-4	8	i
Cc1ccc(C2CC(=O)C(C=NCCN3CCN(C(=S)Nc4ccccc4)CC3)=C(O)C2)cc1 (centres undefined)	-105	97*	7	5	i
CCN(CC)C(=O)c1cccc(-c2csc(C(O)c3cccc(Cl)c3)n2)c1 (centres undefined)	-13	.	.	.	.
CSc1nnc2c3cc(C)ccc3n(Cc3ccccc3)c2n1	-3	0	88*[fluorescence artefact?]	-18	i
CCN(CC)CCCC(C)NC(=O)c1cc(=O)c2ccccc2o1 (centres undefined)	-2	5	-10	-9	?
NC(=O)N/N=C/c1coc2ccc3ccccc3c2c1=O	2	5	-4	-8	i
O=C(OCC(=O)N1CCC(Cc2ccccc2)CC1)c1ccc(O)cc1	2	.	.	.	.
Cc1cc(C(F)(F)F)c2c(N)c(C(=O)Nc3cc(C)on3)sc2n1	24	2	0	59*	+
